Experiment [1] in a line: Validation of Assay for Modulators of Lamin A Splicing (AID 1459; active = well fitted curve in the direction sought with a large enough effect in the signal ratio; the % refers to the signal ratio;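 also: cells exposed to compound for two days before reading; 0% is about no effect; ratio rise marks activators and ratio drop marks inhibitors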). The procedure, abridged:
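HeLa S3 lamin A-EGFP/DsRed2 stable clone, 600 cells/well, Opti-MEM 2% FBS; compounds by pin tool; 48 hrs, 37 °C/5% CO2; Acumen 488 nm scan, objects 10-100 um; GFP/RFP intensity ratio.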

For experiment [2], the target named is DNA repair nuclease/redox regulator APEX1 (Homo sapiens) (UniProt P27695). Nature of the experiment: qHTS Validation Assay for Inhibitors of the Human Apurinic/apyrimidinic Endonuclease 1 (APE1) (AID 1705;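 also: TAMRA fluorescence gain over two minutes as APE1 cuts a quenched THF abasic duplex; % is scaled to controls: 0 for no effect and ±100 for the full control effect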). The procedure, abridged: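 qHTS, 1536-well. APE1 + cpd 15 min RT → 50 nM TAMRA/BHQ-2 THF-abasic dsDNA substrate → kinetic fluorescence, 3 reads/60 s; delta(read3−read1) = reaction progress. No-enzyme buffer = negative control.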
A general note: In qHTS, concentration-response curves come from the screen itself.

The nature of experiment [3]: Counterscreen for APE1 Inhibitors: Fluorescent Dye Displacement Validation Assay (AID 1707).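 Also: plate controls were ThO with dsDNA and no compound for no effect and ThO without dsDNA for full effect.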 The procedure, abridged:
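ThO 250 nM + dsDNA 50 nM (THF abasic site, 5'-TAMRA), Tris-HCl pH7.5/50mM NaCl/2 mM MgCl2/0.01% Tween-20; compounds pin-transferred; ex 480/em 540 nm endpoint. Neutral = no compound; no-DNA ThO wells = negative control.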

Experiment [4] addresses Endonuclease 4 (Escherichia coli (strain K12)) (UniProt P0A6C1). The experiment can be described thus: Counterscreen for APE1 Inhibitors: qHTS Validation Assay for Inhibitors of Endonuclease IV (AID 1708). Also: % is scaled to controls: 0 for no effect and ±100 for the full control effect. The procedure, abridged: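 Cleavage of a quenched abasic-site DNA duplex (50 nM, 5'-TAMRA, 3'-BHQ-2) by 2 nM enzyme is followed as fluorescence increase. Compounds are preincubated with enzyme 15 min at room temperature before substrate addition.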
On the technique in general: Counterscreens check selectivity or assay interference.

The nature of experiment [5]: qHTS for differential inhibitors of proliferation of Plasmodium falciparum line 7G8 (AID 1815).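 Also: parasite growth measured after three days of incubation.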 Also: potency is read from the fitted curve at half-maximal effect.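 As to activity change, negative = inhibition: plate controls were vehicle wells for no effect and reference inhibitor wells for full effect.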
Experiment [6] in a line: qHTS for differential inhibitors of proliferation of Plasmodium falciparum line GB4 (AID 1816).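 Also: parasite growth measured after 72 h incubation.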 Also: potency is read from the fitted curve at half-maximal effect.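 As to activity change, negative = inhibition: 0% = vehicle DMSO and -100% = reference inhibitor.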 The settings on record: Potency: Plasmodium falciparum GB4 proliferation inhibition.
Experiment [7] is described as follows: qHTS for differential inhibitors of proliferation of Plasmodium falciparum line 3D7 (AID 1876). Also: potency is read from the fitted curve at half-maximal effect.
Experiment [8] in a line: qHTS for differential inhibitors of proliferation of Plasmodium falciparum line D10 (AID 1877).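 Also: parasites grown with compound for 72 h before DNA staining.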 Also: potency is read from the fitted curve at half-maximal effect.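 As to activity change, negative = inhibition: plate controls were vehicle wells for no effect and reference inhibitor wells for full effect.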
Experiment [9] can be described thus: qHTS for differential inhibitors of proliferation of Plasmodium falciparum line Dd2 (AID 1882). Also: nearly all actives have a fitted effect of over 65% in size. Also: potency is read from the fitted curve at half-maximal effect.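 As to activity change, negative = inhibition: compound exposure of 72 h on infected erythrocytes; plate controls were DMSO vehicle for no effect and 0.29 µM artemisinin for full effect.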 The conditions noted are these: Potency: Plasmodium falciparum Dd2 proliferation inhibition. The procedure, abridged:
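SYBR Green I DNA fluorescence read-out, ex 485/em 535 nm. Signals were normalized to 0.29 uM artemisinin and DMSO wells, then corrected using vehicle-only plates flanking each stack. Parasite growth ran 72 h in erythrocytes before lysis.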

Experiment [10] in a line: qHTS for differential inhibitors of proliferation of Plasmodium falciparum line W2 (AID 1883).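 Also: parasites grown with compound for 72 h before lysis and staining.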 Also: potency is read from the fitted curve at half-maximal effect.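 As to activity change, negative = inhibition: 0% = vehicle wells and -100% = control inhibitor wells.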 The settings on record: Potency: Plasmodium falciparum W2 proliferation inhibition.
A short description of experiment [11]: qHTS for differential inhibitors of proliferation of Plasmodium falciparum line HB3 (AID 1886).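 Also: parasites grown with compound for 72 h before SYBR Green readout.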 Also: potency is read from the fitted curve at half-maximal effect.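 As to activity change, negative = inhibition: plate controls were vehicle for no effect and reference inhibitor for full effect.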 The settings on record: Potency: Plasmodium falciparum HB3 proliferation inhibition.
Experiment [12] in a line: qHTS Assay for Modulators of Human Peripheral Myelin Protein 22 (PMP22) Expression/Activity (AID 1967; active = well fitted curve in the direction sought with a large enough effect in the signal ratio; the % refers to the signal ratio;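 also: 0% = untreated cells and 100% end not stated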). The procedure, abridged:
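Luminescence ratio of Pmp22 promoter-driven green luciferase to EF-alpha-driven red luciferase, in engineered mouse MSC80 Schwann cells, served as read-out. Compounds were incubated 24h; untreated cells defined 0% Activity; curves were classified by r2, magnitude and activity.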

Experiment [13] can be described thus: qHTS Assay for Lipid Storage Modulators (AID 1519; calls by dose curve; as to activity change, negative = inhibition: % is scaled to controls: 0 for no effect and ±100 for the full control effect). The settings on record: Drosophila S3 cells, BODIPY lipid droplet/cell ratio, laser cytometry, cells loaded with oleic acid; for activity change, negative = inhibition: at 57.5 µM (top of the series). A digest of the protocol: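 Cells seeded at 5,000 per well were treated with compounds over a concentration series and loaded with oleic acid (400 uM, as added). Lipid droplet fluorescence (488 nm excitation, 500-530 nm channel) was read by laser-scanning cytometry and normalized to 20 uM Triacsin C.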

Experiment [14] has as its target Ferritin light chain (Equus caballus) (UniProt P02791). Nature of the experiment: qHTS Validation Assay for Identification of Novel General Anesthetics (AID 2323). Also: % is scaled to controls: 0 for no effect and ±100 for the full control effect. The procedure, abridged:
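Fluorescence at 535 nm (excitation 380 nm) reported loss of 1-AMA binding to horse-spleen apoferritin (10 uM) in PBS with 50% saturated 1-aminoanthracene, after 10 min room-temperature incubation with compound; values from Hill fits of normalized response.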

Experiment [15] concerns the target ATP-dependent DNA helicase Q1 (Homo sapiens) (UniProt P46063). Nature of the experiment: qHTS Validation Assay for Inhibitors of RecQ-Like Dna Helicase 1 (RECQ1) (AID 2353).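 Also: plate controls were DMSO vehicle for no effect and enzyme-free control for full effect.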 The procedure, abridged: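 50 nM RECQ1T1 preincubated 15 min with compound in Tris pH 8.0 buffer with MgCl2, DTT, Tween-20 and 2.5 ug/ml poly(dI-dC); started with 200 nM TAMRA/BHQ-2 forked duplex and 2 mM ATP. Unwinding read as fluorescence (525/598 nm), two reads 2 h apart.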

For experiment [16], the target named is alpha-glucosidase (Oryza sativa, rice) (UniProt Q653V4). Nature of the experiment: Counterscreen for Glucocerebrosidase Inhibitors: qHTS Assay for Rice alpha-Glucosidase at pH 5.0 (AID 997).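 Also: 0% = full activity with enzyme and -100% = basal without enzyme.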 A digest of the protocol: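 Rice alpha-glucosidase (4 nM final) with 400 uM 4-methylumbelliferyl-alpha-D-glucopyranoside in citrate buffer pH 5.0, 20 min at room temperature, stopped at pH 10; fluorescence 365/440 nm, compounds 0.7 nM–77 uM, AC50 from Hill fits.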

Experiment [17] addresses RecQ-like DNA helicase BLM (Homo sapiens) (UniProt P54132). The experiment can be described thus: qHTS Validation Assay for Inhibitors of Bloom's syndrome helicase (BLM) (AID 2364).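 Also: plate controls were DMSO vehicle for no effect and enzyme-free control for full effect.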 The procedure, abridged:
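50 nM BLM preincubated 15 min at room temperature with compound in pH 8.0 Tris buffer containing 2.5 ug/ml poly(dI-dC); started with 200 nM TAMRA/BHQ-2 forked duplex and 2 mM ATP (final). Unwinding read as TAMRA fluorescence increase, two reads 2 h apart.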

[18] abbreviates: measured here: cell count channel max response.
Setting [19] is: measured here: lipid channel max response.

This is an account of results in PubChem BioAssay (NCATS).

Inconclusive results are not listed. Calls of active or inactive are those of the source. Unless noted, calls follow the shape of the dose curve; as a rule, active = well fitted curve in the direction sought with a large enough effect; inconclusive = small, poorly fitted or top-dose-only effect, or another doubt; inactive = no such curve, though single readings can be large; an effect the other way counts as inactive or inconclusive.

Chain of Ferritin light chain (Equus caballus) (P02791 2-175 limits assumed): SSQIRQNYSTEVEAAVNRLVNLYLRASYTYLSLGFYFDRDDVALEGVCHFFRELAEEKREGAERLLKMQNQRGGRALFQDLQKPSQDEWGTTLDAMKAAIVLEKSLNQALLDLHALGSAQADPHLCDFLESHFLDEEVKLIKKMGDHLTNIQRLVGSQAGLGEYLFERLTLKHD
Chain of DNA repair nuclease/redox regulator APEX1 (Homo sapiens) (P27695 whole entry, looked up): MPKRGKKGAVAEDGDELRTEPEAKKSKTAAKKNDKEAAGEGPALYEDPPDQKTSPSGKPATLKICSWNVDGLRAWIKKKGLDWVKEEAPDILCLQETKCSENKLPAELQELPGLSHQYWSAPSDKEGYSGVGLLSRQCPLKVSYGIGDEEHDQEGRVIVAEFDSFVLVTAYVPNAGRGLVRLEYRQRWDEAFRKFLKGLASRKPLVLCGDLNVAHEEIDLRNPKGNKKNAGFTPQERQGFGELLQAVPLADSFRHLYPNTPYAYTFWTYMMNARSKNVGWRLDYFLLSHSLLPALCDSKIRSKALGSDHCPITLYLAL
Chain of ATP-dependent DNA helicase Q1 (Homo sapiens) (P46063 whole entry, looked up): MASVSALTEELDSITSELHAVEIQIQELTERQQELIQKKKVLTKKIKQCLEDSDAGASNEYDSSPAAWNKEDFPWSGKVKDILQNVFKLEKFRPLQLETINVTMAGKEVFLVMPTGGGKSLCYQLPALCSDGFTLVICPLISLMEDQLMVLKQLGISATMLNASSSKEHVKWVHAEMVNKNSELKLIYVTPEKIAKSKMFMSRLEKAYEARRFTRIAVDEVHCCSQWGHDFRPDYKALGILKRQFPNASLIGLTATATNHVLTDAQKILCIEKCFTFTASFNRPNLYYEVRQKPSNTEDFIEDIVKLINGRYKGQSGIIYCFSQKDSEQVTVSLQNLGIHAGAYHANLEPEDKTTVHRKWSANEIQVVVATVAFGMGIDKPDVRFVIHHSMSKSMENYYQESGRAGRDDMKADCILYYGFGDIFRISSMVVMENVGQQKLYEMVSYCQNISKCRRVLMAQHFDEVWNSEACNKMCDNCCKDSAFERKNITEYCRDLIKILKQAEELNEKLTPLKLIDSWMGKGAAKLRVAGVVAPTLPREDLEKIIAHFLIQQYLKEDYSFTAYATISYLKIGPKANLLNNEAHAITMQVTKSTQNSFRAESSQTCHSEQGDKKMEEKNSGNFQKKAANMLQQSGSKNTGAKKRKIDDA
Chain of RecQ-like DNA helicase BLM (Homo sapiens) (P54132 whole entry, looked up): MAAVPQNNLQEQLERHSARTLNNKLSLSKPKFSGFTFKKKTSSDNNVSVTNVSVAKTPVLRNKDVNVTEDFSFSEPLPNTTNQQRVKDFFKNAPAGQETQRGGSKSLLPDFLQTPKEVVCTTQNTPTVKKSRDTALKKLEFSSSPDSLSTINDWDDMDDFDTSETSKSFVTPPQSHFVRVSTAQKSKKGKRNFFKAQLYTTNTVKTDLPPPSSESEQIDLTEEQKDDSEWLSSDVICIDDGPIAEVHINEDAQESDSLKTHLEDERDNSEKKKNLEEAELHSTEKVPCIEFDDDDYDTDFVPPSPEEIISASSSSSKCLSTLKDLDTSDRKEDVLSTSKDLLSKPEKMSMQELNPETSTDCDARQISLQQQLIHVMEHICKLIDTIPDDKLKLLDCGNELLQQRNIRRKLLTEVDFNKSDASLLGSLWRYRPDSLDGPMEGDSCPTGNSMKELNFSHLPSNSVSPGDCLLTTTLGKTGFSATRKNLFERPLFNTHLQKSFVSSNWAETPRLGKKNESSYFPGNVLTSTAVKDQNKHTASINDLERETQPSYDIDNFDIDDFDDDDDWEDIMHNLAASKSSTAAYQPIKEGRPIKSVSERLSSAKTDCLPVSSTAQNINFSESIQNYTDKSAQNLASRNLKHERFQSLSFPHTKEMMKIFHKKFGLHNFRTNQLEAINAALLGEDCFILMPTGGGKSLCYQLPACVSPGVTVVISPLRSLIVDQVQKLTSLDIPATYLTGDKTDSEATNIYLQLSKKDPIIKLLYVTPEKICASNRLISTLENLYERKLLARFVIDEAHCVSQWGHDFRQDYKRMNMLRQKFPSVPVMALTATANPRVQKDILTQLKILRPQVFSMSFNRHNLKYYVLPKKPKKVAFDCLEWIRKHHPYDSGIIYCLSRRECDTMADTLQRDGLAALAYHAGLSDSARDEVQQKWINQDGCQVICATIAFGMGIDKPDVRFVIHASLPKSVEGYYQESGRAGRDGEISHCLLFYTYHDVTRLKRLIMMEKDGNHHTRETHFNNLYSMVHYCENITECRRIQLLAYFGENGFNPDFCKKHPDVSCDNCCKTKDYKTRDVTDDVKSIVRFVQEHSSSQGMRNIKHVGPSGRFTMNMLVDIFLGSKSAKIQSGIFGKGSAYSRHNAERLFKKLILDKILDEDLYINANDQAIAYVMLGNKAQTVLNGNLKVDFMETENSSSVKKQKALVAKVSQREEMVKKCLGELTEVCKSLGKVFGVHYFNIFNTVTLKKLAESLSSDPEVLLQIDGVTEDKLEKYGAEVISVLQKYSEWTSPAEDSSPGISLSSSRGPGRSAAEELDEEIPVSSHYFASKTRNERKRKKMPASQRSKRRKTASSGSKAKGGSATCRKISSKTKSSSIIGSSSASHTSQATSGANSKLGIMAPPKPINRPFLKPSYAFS

With `O=C(O)/C=C/c1cnc[nH]1`, the call in experiment [1] and in experiment [12] was inactive. Besides, the Potency entry in experiment [2], in experiment [3], in experiment [4], in experiment [5], in experiment [6] and in experiment [7] was “inactive” throughout. Moreover, the Potency result in [8], in experiment [9], in experiment [10] and in [11] was “inactive” in each case.

Consider `Oc1cc(O)c2c(c1)O[C@H](c1ccc(O)c(O)c1)[C@@H](O)C2`, for which the molecule was called inactive in experiment [1]. Besides, the activity change, negative = inhibition in [13] was 1.15% (inactive). For the same molecule, the results for the max response in experiment [13] (setting [18]) and in experiment [13] (setting [19]) were -12.7% and -13.1%, respectively. Moreover, the Potency entry in [4], in experiment [5], in experiment [6], in [7], in experiment [8] and in experiment [9] was “inactive” each time. For the same molecule, the Potency entry in [11], in [14] and in experiment [15] was “inactive” in each case.

Turning to `CC(=O)O[C@H]1CC2(C)[C@@H](C[C@@H](O)[C@H]3[C@@]4(C)CC[C@@H](O)[C@@H](C)[C@@H]4CC[C@@]32C)C1=C(CCC=C(C)C)C(=O)O` (some centres undefined), the call in [1] and in [12] was inactive. The activity change, negative = inhibition in [13] was 0.469% (inactive). Also, the results for the max response in experiment [13] (setting [18]) and in [13] (setting [19]) were -5.46% and -5.43%, respectively. In addition, the Potency entry in experiment [3], in experiment [4], in experiment [9], in [14] and in [15] was “inactive” each time. In addition, the Potency is 8.91 µM (active) in [5] and 10 µM (active) in experiment [10].

For `NC(=O)CC[C@H](N)C(=O)O`, the result in experiment [1] was inactive. Also, the Potency result in experiment [2], in experiment [3], in experiment [4], in experiment [5], in experiment [6] and in experiment [7] was “inactive” each time. For the same molecule, the Potency result in [8], in [9], in experiment [10], in [11] and in experiment [15] was “inactive” in each case.

With `C=CCN1CCc2c(cc(O)c(O)c2Cl)C(c2ccccc2)C1` (centres undefined), in experiment [1], the outcome was inactive. The Potency result in experiment [2], in experiment [3], in experiment [4] and in experiment [15] was “inactive” each time. Besides, the Potency in experiment [5] is 5.01 µM (active); in [6] it was 5.01 µM (active); in experiment [7], 7.94 µM (active); in experiment [8] it was 12.6 µM (active); in [9], 10 µM (active); in experiment [10], 3.55 µM (active). The Potency in [11] is 7.08 µM (active).

On to `CCN(CC)CCCCCCCCOC(=O)c1cc(OC)c(OC)c(OC)c1`, for which the molecule was called inactive in experiment [16] and in experiment [1]. Also, the activity change, negative = inhibition in experiment [13] was 0.792% (inactive). The max response is 8.64% in experiment [13] (setting [18]) and 11.3% in experiment [13] (setting [19]). Moreover, the Potency entry in experiment [3], in [14], in experiment [15] and in experiment [17] was “inactive” each time. Moreover, the Potency in experiment [5] is 7.08 µM (active); in experiment [7], 5.62 µM (active); in [9] it was 8.91 µM (active); in [10], 3.55 µM (active).

With `C=CCN1CCc2c(cc(O)c(O)c2Br)[C@@H](c2ccccc2)C1`, the result in [1] was inactive. For the same molecule, the Potency result in [2], in experiment [3], in experiment [4], in experiment [14] and in experiment [15] was “inactive” each time. The Potency in [5] was 5.01 µM (active); in experiment [6] it was 5.01 µM (active); in experiment [7] it was 7.08 µM (active); in [8] it was 11.2 µM (active); in [9], 8.91 µM (active); in experiment [10] it was 3.98 µM (active). Moreover, the Potency in experiment [11] is 7.08 µM (active).

Consider `CC1=C(C(=O)O)N2C(=O)[C@@H](NC(=O)C(N)C3=CCC=CC3)[C@H]2SC1` (some centres undefined), for which the result in experiment [1] was inactive. Further, the Potency result in experiment [2], in [3], in [4], in experiment [5], in experiment [6] and in experiment [7] was “inactive” throughout. Moreover, the Potency result in experiment [8], in experiment [9], in experiment [10], in [11] and in [15] was “inactive” each time.

For `COc1cc(C(O)C(=O)O)ccc1O` (centres undefined), the result in experiment [1] and in experiment [12] was inactive. Moreover, the Potency entry in [2], in [3], in [4], in experiment [5], in [6] and in experiment [7] was “inactive” in each case. Also, the Potency result in experiment [8], in experiment [9], in experiment [10], in [11] and in [15] was “inactive” in each case.

With `CCCCCCCCCC(=O)NC(CN1CCOCC1)[C@H](O)c1ccccc1` (some centres undefined), the call in experiment [1] was inactive. Also, the Potency entry in experiment [2], in experiment [3], in experiment [4] and in experiment [15] was “inactive” throughout. Further, the Potency was 1.26 µM (active) in experiment [5]; 2 µM (active) in experiment [6]; 6.31 µM (active) in experiment [7]; 12.6 µM (active) in experiment [8]; 2.24 µM (active) in [9]; 1.58 µM (active) in experiment [10]. Moreover, the Potency in experiment [11] is 8.91 µM (active).
